Data as given in PubChem BioAssay AID652054 (National Center for Advancing Translational Sciences (NCATS), 2013).
About 9,100 (2.5%) of roughly 360,000 compounds were called active. Roughly 4% stayed inconclusive and do not appear here. Shown is part of a subset that was picked to be rich in actives. Values without a mark were called inactive. No stated cut-off is given here; in the data, active means max response below about -50%; inconclusive means no clear call, values can overlap the other calls; inactive means above that.

What follows are compounds tested against D(3) dopamine receptor (Homo sapiens) (UniProt P35462) (assay: qHTS of D3 Dopamine Receptor Antagonist: qHTS). Conditions: D3R cells, DiscoveRx beta-arrestin luminescence, antagonist mode; stronger effect = lower value.
Sequence of D(3) dopamine receptor (Homo sapiens) (P35462 whole entry, looked up): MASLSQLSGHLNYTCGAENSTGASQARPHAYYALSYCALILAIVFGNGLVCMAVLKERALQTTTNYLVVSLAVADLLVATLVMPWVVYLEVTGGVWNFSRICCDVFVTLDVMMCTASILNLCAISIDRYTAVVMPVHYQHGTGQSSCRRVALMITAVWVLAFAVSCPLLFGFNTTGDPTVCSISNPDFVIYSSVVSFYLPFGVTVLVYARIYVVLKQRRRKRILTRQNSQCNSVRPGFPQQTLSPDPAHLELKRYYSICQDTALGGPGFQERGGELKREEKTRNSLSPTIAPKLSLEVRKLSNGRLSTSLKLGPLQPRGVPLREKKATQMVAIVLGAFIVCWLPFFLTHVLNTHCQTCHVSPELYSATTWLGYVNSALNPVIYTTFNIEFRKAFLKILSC
Method in brief: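 Cells plated overnight at 1500 cells/well, then exposed to library compounds with dopamine controls for 90 minutes at 37 degrees C. DiscoveRx reagent added for 30–60 minutes at room temperature; luminescence read, quantitative HTS format.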
On the % scale 0 is the no-effect control and ±100 the full control effect.

Compound | max response, negative = inhibition
O=C1NC[C@H](CCCCN2C[C@H](Cc3ccccc3)N(Cc3ccccc3)C(=O)C2=O)N(CCc2ccc(O)cc2)C1=O | 2.36%
Cc1ccc(C(C)(C)C)c(OCCCCN2CCCC2)c1 | -80.6% (active)
CCOc1ccc(Br)cc1CSC(=N)N | -4.48%
Cc1ccc2c(c1)C1CN(C)CCC1N2C(=S)Nc1ccc(Cl)cc1Cl (stereo not given) | -8.46%
COc1ccc(NC(=O)C2Cc3c(-c4cccc(NC(C)=O)c4)ccnc3O2)cc1OC (stereo not given) | 0%
O=C(Nc1cc(S(=O)(=O)N2CCOCC2)ccc1Cl)c1cc(=O)c2ccccc2o1 | 17%
C#CCOCCOCCOCCNc1nc(N2CCN(C(=O)Cn3cc(CCO)nn3)CC2)nc(N2CCN(C(=O)[C@H](CCCCN)n3cc(CCCC)nn3)CC2)n1 | 15.4%
O=C1CC[C@@H](C(=O)N2CSC[C@@H]2C(=O)Nc2ccc(C(F)(F)F)cc2)N1 | -3.96%
COc1cccc(C2=CC(=O)C[C@H](c3ccc(F)cc3)C2)c1OC | -8.44%
O=C(NCCCN1CCCCCC1)C1CC(=O)N(C2CCCC2)C1 (stereo not given) | 10.5%
CCOc1ccccc1NC(=O)NC1CCCCCCC1 | 0.28%
COC(=O)[C@]12CCCCC=C1N(Cc1ccc(Cl)cc1Cl)C(=O)[C@H](CC(=O)NCc1cccc3ccccc13)C2 | -15.1%
COC(=O)c1c(NC(=O)c2c(Cl)cnn2C)sc(C)c1C | 11.6%
Cc1cc(Br)cn2c(Cc3ccsc3)c(-c3ccc(C#N)cc3)nc12 | 3.93%
CCCS(=O)(=O)NC(=O)C1(C)CCCN(C(=O)c2ccnc(Cl)c2)C1 (stereo not given) | -5.74%
CCCCCn1nnnc1C1c2ccccc2C(=O)N1Cc1ccco1 (stereo not given) | -21.5%
Cc1cc(C)c2nc(N(CCN(C)C)C(=O)/C=C/c3cccs3)sc2c1 | -2.22%
O=C(CCl)Nc1cccc(CP(=O)(c2ccccc2)c2ccccc2)c1 | -12.5%
O=C(COC(=O)/C=C/c1ccc(Cl)cc1)NC1CCS(=O)(=O)C1 (stereo not given) | -20.8%
CC1(C(=O)NCc2ccc3c(c2)OCO3)CCN1C(=O)Cc1cccs1 (stereo not given) | 27.8%
O=c1cc(CN2CCCCCCC2)c2c(ccc3ccccc32)o1 | 5.7%
CC(C)(COC(=O)Nc1ccccc1)COC(=O)Nc1ccccc1 | -25.8%
OCCC1CN(Cc2ccccc2-c2ccco2)CCN1Cc1ccsc1 (stereo not given) | -16.3%
CN1CCN(CCNC(=O)Nc2ccc([N+](=O)[O-])cc2)CC1 | -6.94%
COc1ccc(-n2c(-c3ccc(Cl)cc3)n[nH]c2=S)c(OC)c1 | 15.8%
CC(O)C(NS(=O)(=O)c1ccc(Cl)cc1)C(=O)OCc1cc([N+](=O)[O-])cc2c1OCOC2 (stereo not given) | -82.9% (active)
COc1ccc(NC2CCCN(C(=O)c3ccccc3-c3ncc[nH]3)C2)cc1 (stereo not given) | -2.79%
CCC(C(=O)Nc1c(C)cccc1C)n1c(-c2cc(C)cs2)nc2ccccc21 (stereo not given) | -4.88%

Compound | max response, negative = inhibition
COc1ccc(-c2[nH][nH]c(=O)c2NC(=O)c2ccc([N+](=O)[O-])cc2)cc1 | -25.3%
COc1cc2[nH]c(=O)n(Cc3ccc(C(=O)NC4CCN(Cc5ccccc5)CC4)cc3)c(=O)c2cc1OC | -79.7% (active)
Brc1ccc(CN2CC[C@H]3C=CCc4cccc(c43)C2)cc1 | -107% (active)
CCCCNCCS(=O)(=O)NCc1ccccc1 | -71.2% (active)
Cc1ccc(OCC(O)CN2CCN(CC(O)COc3ccc(C)cc3Cl)CC2)c(Cl)c1 (stereo not given) | -59.6% (active)
C[C@@H]1CN([C@H](C)CO)C(=O)CCCn2cc(nn2)CO[C@H]1CN(C)S(C)(=O)=O | 12.7%
Cc1ccc(NC(=O)CSc2sc3c(O)cc(=O)[nH]c3c2C#N)cc1C | 12.7%
Cc1cc(C)c(C#N)c(SCC(=O)Nc2ccccc2)n1 | -13.9%
CC(C)CCNc1nc(N2CCCC2)c2c(c1C#N)CCN(C)C2 | -65.7% (active)
Cc1ccc(C)c(OCC(=O)NNC(=O)C2CCC2)c1 | 1.58%
COCCNc1nc(NCc2ccc(NC(C)=O)cc2)c2sccc2n1 | 23.6%
CCc1nc2c(OCCOc3ccccc3)cccn2c1N(C=O)Cc1ccc(OC)cc1 | 12.7%
O=C(NC(c1ccc(-c2ccccc2)cc1)c1cnccn1)C1CCN(CCOc2ccc(Cl)cc2Cl)CC1 (stereo not given) | -24.7%
CCCS(=O)(=O)NC(=O)C1(C)CCN(C(=O)c2sccc2C)C1 (stereo not given) | 18.5%
Cc1ccccc1NC(=O)Cc1nc(COC(=O)CNC(=O)c2ccc(Cl)cc2Cl)cs1 | -6.28%
Cc1cc2[nH]ncc2cc1NC(=S)NC(=O)c1ccccc1 | -53.9% (active)
COC(=O)[C@@]12C[C@@H](CC(=O)NCCCCc3ccccc3)C(=O)N(Cc3ccccc3)C1=CCC(C)(C)C2 | -9.89%
CC1(C)OC(=O)C2=C(CC(c3ccccc3)OC2CCc2ccccc2)O1 (stereo not given) | -29.7%
CC(=O)OC[C@@H]1CN(Cc2ccccc2)C[C@H](n2cnc3c(NCc4ccco4)ncnc32)O1 | 14.6%
O=C(CN1CCC(O)(c2ccccc2)CC1)Nc1ccc2c(c1)OCCO2 | -57.9% (active)
Cc1cc(=O)oc(C)c1C(=O)NCc1ccc(F)cc1 | -14.8%
Cc1ccc(Sc2ccc(NC(=O)c3ccc(F)cc3)cc2C#N)cc1 | 0%
COc1ccc(S(=O)(=O)N(C)C)cc1NC(=O)COC(=O)c1n[nH]c2ccccc12 | 16%
CN(c1ccccc1)S(=O)(=O)c1ccc(C(=O)NCc2cccnc2)cc1 | -14.9%
COc1ccc(C(O)C(O)(C(=O)OC(C)C)c2ccc(C)cc2)cc1 (stereo not given) | -17.4%
COc1ccc(-c2cc(C(F)(F)F)nc(S(C)(=O)=O)n2)cc1OC | -72.7% (active)
O=C(NC1CCN(Cc2ccccc2)CC1)c1cc(Br)c(Br)[nH]1 | -86.7% (active)
